In the library only some 8.8% were active in any assay of this set; here they are far more common.
HTT cytoprotect – cytoprotection in Huntington HTT-Q103 PC12 cell model | PC12 HTT-Q103 induced, cytoprotection, ATP luminescence, 40 h | Potency, µM (series often up to 56.4 µM), for inactives: cytoprotection (ATP increase), actives largely listed as activators | hit rate 0.14% among 230,000; active = well fitted curve in the direction sought with a large enough effect; inconclusive = small, poorly fitted or top-dose-only effect, or another doubt; inactive = no such curve, though single readings can be large; an effect the other way counts as inactive or inconclusive; also: % of control where 0% means no effect; nearly all actives have a fitted effect of over 45% in size
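ATP quantification (ATPlite) reports survival of PC12 cells in which tebufenozide, 100 nM final, switches on Htt exon 1 with 103 glutamines linked to GFP; compounds are titrated.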
LMNA splice mod – changes lamin A minigene splicing in HeLa cells; Potency, µM (doses to about 46.1 µM), inactives show at the top dose ratio change, negative = inhibition, actives largely listed as inhibitors; hit rate 0.01% among 200,000; AID 1487; HeLa LMNA splicing GFP/RFP minigene ratio, 48 h; active = well fitted inhibition curve with a large enough effect in the signal ratio, with a control signal flat, not every such curve was filed as active; inconclusive = small, poorly fitted or top-dose-only effect, or effect the other way, or a change in a side signal; the % refers to the signal ratio; also: % is scaled to controls: 0 for no effect and ±100 for the full control effect
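S3 HeLa stable clones carrying a lamin A-EGFP splicing minigene plus DsRed2 were seeded at 600 cells/well in Opti-MEM with 2% FBS, pin-dosed and incubated 48 h at 37°C. Acumen cytometry (488 nm) gave the GFP/RFP total-intensity ratio.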
ALDH1A1 block – blocks purified human ALDH1A1 activity; Potency, µM (doses to about 75.3 µM), for inactives: at the highest dose activity, negative = inhibition, actives largely listed as inhibitors; P00352; Purified ALDH1A1, NADH fluorescence, propionaldehyde substrate; hit rate 7.3% among 220,000;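 also: plate controls were no enzyme wells and a reference inhibitor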
Target sequence (P00352 whole entry, looked up): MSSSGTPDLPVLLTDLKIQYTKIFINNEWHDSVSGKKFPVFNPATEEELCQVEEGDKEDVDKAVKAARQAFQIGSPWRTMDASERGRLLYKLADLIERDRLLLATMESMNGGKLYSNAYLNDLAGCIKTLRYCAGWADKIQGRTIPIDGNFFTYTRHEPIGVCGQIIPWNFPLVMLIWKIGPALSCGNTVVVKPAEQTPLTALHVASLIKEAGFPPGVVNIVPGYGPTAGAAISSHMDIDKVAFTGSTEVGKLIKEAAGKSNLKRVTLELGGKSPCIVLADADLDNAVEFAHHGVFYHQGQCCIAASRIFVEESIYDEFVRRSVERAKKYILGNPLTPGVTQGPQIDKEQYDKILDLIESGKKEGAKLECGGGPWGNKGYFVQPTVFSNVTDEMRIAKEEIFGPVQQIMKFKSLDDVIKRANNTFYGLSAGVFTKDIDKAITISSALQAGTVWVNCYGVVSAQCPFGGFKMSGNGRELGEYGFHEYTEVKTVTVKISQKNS
HPGD inh – HPGD (human) dehydrogenase inhibition; Potency, µM, for inactives: top-dose activity change, negative = inhibition, most hits filed as inhibitors; purified HPGD, NADH fluorescence kinetic, PGE2 substrate; P15428; hit rate 4.3% among 150,000; also: % is scaled to controls: 0 for no effect and ±100 for the full control effect
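NADH formation kinetics: reaction with 30 uM PGE2 and 1 mM NAD+ (final), 20 nM enzyme, Tris-HCl pH 8 with Tween 20, after 15 min compound preincubation at room temperature. Fluorescence change, last versus first of five reads.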
HTT aggregate – reduces HttQ103-GFP aggregates in PC12 cells; PC12 HttQ103-GFP aggregates, Acumen cytometry, 40 h; Potency, µM (top dose mostly 46.1 µM), inactives show at the top dose activity change, negative = inhibition, usual class: inhibitors; hit rate 1.1% among 220,000; AID 1688; active = well fitted curve in the direction sought with a large enough effect; inconclusive = small, poorly fitted or top-dose-only effect, or another doubt; inactive = no such curve, though single readings can be large; an effect the other way counts as inactive or inconclusive; also: % is scaled to controls: 0 for no effect and ±100 for the full control effect; nearly all actives have a fitted effect of over 60% in size
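Huntingtin Q103 exon 1–GFP aggregates in induced PC12 cells (100 nM tebufenozide) were quantified by cytometry from lysates, with compounds dosed in titration.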
An asterisk follows results filed as active; ? = inconclusive; nt = not tested or not shown; [ ] = dose if it differs, or a comment. Unless noted, calls follow the shape of the dose curve; as a rule, active = well fitted inhibition curve with a large enough effect (not every such curve was filed as active); inconclusive = small, poorly fitted or top-dose-only effect, or another doubt; inactive = no such curve, though single readings can be large or run the other way. Potency is read from the fitted curve at half-maximal effect.

SMILES	HTT cytoprotect	LMNA splice mod	ALDH1A1 block	HPGD inh	HTT aggregate
CC1(C)OC(C(O)(c2cc(C(F)(F)F)cc(C(F)(F)F)c2)c2cc(C(F)(F)F)cc(C(F)(F)F)c2)C(C(O)(c2cc(C(F)(F)F)cc(C(F)(F)F)c2)c2cc(C(F)(F)F)cc(C(F)(F)F)c2)O1 (configuration not stated)	-1.8%[10 µM]	nt	17.4%[13.5 µM]	nt	nt
Cn1c(=O)n(CCc2ccccc2)c(=O)c2c1nc1n2CCCN1CCc1ccccc1	-24.5%[0.074 µM]	?	11.2µM*	-10.9%	?
Cc1ccc(S(=O)(=O)C(CNC(=O)C(=O)NCc2ccc(Cl)cc2)c2cccs2)cc1 (configuration not stated)	nt	14.9%[46 µM]	nt	nt	nt
COc1ccc(OC)c(Nc2ccc(Nc3cc(OC)ccc3OC)nn2)c1	14.8%[10 µM]	?	-5.2%	-5.2%	19.2%
Cc1cc(=O)[nH]c2nnc(SCc3ccc(Cl)c(Cl)c3)n12	nt	-9.8%[46 µM]	nt	nt	nt
C/C(=C\c1ccccc1)CN1CCC(C(=O)N2CCC(C)CC2)CC1	-8.0%[1.9 µM]	1.2%	35.5µM*	-6.7%	-7.4%
Nc1nnc(C(c2ccccc2)c2ccccc2)s1	8.3%	-4.8%	?	0.2%	1.6%
O=C(c1ccc2c(c1)C(=O)N(Cc1ccco1)C2=O)N1CCOCC1	17.0%	14.9%	?	-6.3%	5.8%
CCN(C(=O)c1cc(S(=O)(=O)N2CCCC2)cn1C)c1ccc(OC)cc1	nt	0.4%[46 µM]	nt	nt	nt
CCCCN1C(=O)c2ccc(C(=O)NCCN3C(=O)S/C(=C\c4cccnc4)C3=O)cc2C1=O	-17.3%[10 µM]	?	1.26µM*	-16.4%	-8.0%
[O-]/C(=C(\C(=S)NCc1ccccc1)[n+]1ccccc1)c1ccc(Cl)s1	-18.6%	nt	17.8µM*	nt	4.4%
COc1ccccc1-c1nc(-c2ccccc2)[nH]c(=O)c1C#N	29.5%	-3.5%[46 µM]	-14.5%	nt	?
CCCc1cc(=O)[nH]c(SCc2nc(-c3ccc(OC)cc3)no2)n1	nt	-0.2%[46 µM]	nt	nt	nt
COc1cccc(NC(=S)NNC(=O)C(C)n2nc(C)c([N+](=O)[O-])c2C)c1 (configuration not stated)	-15.6%	-3.6%	0.0%	-2.7%	-8.3%
CN(C)c1ccc(/C=C(\C#N)C(=O)NCc2ccco2)cc1	10.0%[10 µM]	-24.5%	?	-24.1%	-20.7%
c1ccc2c(N3CCOCC3)nc(-c3ccncc3)nc2c1	-26.0%[10 µM]	?	-5.5%	-5.6%	?
O=C(Nc1ccccc1)c1ccc(N2CCN(c3ccccn3)CC2)c(S(=O)(=O)N2CCOCC2)c1	-3.6%	-1.1%	28.2µM*	?	-2.3%
CC(C)(C)NC(=O)C(c1ccncc1)N(C(=O)c1csnn1)C1CC1 (configuration not stated)	6.0%	-1.7%	10µM*	-5.5%	22.7%
N=C(C[C@@H](O)COc1ccccc1-c1ccccc1)N1CCCCC1	-37.7%	nt	4.7%	4.6%	nt
O=C(CSCc1ccco1)Nc1cc(C(F)(F)F)ccc1N1CCOCC1	-14.5%	3.4%	7.08µM*	28.2µM*	29.9%
CCN(CC)C(=O)CSc1nc2ncc(Cl)cc2[nH]1	-11.7%[0.074 µM]	13.1%	?	12.6µM*	-13.3%
CCCCCCOc1ccc(N2C(=O)CC(S/C(N)=N/N=C(\C)c3cccs3)C2=O)cc1 (configuration not stated)	0.794µM*	6.1%	9.7%	-2.5%	-1.1%
O=C(NC(=S)Nc1ccccc1)c1cc(-c2ccccc2)nc2ccccc12	23.2%	-30.8%	1.26µM*	20µM*	5.1%
COc1ccc(-c2nc3scc(CCNS(=O)(=O)c4ccc5c(c4)OCCO5)n3n2)cc1OC	nt	-3.4%[46 µM]	nt	nt	nt
O=C(CSCc1c(Cl)cccc1Cl)Nc1nccs1	0.2%	17.8%	-7.3%	20µM*	5.7%
SMILES	HTT cytoprotect	LMNA splice mod	ALDH1A1 block	HPGD inh	HTT aggregate
Cn1c(-c2ccc(C(C)(C)C)cc2)n[nH]c1=S	-0.5%[10 µM]	1.8%	31.6µM*	?	-16.6%
N#Cc1c(NC(=O)c2ccccc2Cl)n(Cc2ccccc2)c2nc3ccccc3nc12	-18.1%[10 µM]	-26.6%	?	?	?
COc1ccc(N/C=C(/C(C)=O)c2ccccc2)cc1	-14.4%[10 µM]	-10.3%	10µM*	22.4µM*	?
CSCC[C@@H](Nc1nc(-c2ccccc2)nc2c1oc1ccccc12)C(=O)O	-4.5%[10 µM]	-11.6%	11.2µM*	-12.3%	-6.6%
Cc1ccc(NC(=O)CN2CCN(C3CCCCC3)C(=O)C2=O)cc1C	nt	4.3%[46 µM]	nt	nt	nt
O=C(Nc1cccc(C(=O)O)c1)/C(=C\c1ccc2c(c1)OCO2)NC(=O)c1ccc(Br)o1	-29.4%	nt	-7.4%	nt	-6.8%
COC(=O)C/C=C\[C@@H](C)[C@@H](/C=N\OC[C@@H]1O[C@H](c2ccccc2)C=C[C@@H]1Oc1ccc(OC)cc1)NS(=O)(=O)c1ccc(C)cc1	?	nt	-0.3%[13.5 µM]	nt	nt
CCCOC(=O)CSc1nnc2ccc3ccccc3n12	nt	8.7%[46 µM]	nt	nt	nt
Cc1ccc(-n2cc(C(=O)c3cc(Cl)ccc3O)cc(C#N)c2=O)cc1	18.7%[10 µM]	?	4.9%	-23.1%	12.6µM*
COc1ccc(C(=O)/C=C2\NCC3c4ccccc4CCN3C2=O)cc1 (configuration not stated)	-22.1%	8.2%	7.94µM*	28.2µM*	7.0%

Screens from PubChem BioAssay.
